Results: ChEMBL document CHEMBL2218924, “A broad activity screen in support of a chemogenomic map for kinase signalling research and drug discovery” (Biochem J, 2013)

The compounds below were run against Activated CDC42 kinase 1 (Homo sapiens) (UniProt Q07912). Settings: at 10 µM.
Sequence of Activated CDC42 kinase 1 (Homo sapiens) (Q07912 whole entry, looked up): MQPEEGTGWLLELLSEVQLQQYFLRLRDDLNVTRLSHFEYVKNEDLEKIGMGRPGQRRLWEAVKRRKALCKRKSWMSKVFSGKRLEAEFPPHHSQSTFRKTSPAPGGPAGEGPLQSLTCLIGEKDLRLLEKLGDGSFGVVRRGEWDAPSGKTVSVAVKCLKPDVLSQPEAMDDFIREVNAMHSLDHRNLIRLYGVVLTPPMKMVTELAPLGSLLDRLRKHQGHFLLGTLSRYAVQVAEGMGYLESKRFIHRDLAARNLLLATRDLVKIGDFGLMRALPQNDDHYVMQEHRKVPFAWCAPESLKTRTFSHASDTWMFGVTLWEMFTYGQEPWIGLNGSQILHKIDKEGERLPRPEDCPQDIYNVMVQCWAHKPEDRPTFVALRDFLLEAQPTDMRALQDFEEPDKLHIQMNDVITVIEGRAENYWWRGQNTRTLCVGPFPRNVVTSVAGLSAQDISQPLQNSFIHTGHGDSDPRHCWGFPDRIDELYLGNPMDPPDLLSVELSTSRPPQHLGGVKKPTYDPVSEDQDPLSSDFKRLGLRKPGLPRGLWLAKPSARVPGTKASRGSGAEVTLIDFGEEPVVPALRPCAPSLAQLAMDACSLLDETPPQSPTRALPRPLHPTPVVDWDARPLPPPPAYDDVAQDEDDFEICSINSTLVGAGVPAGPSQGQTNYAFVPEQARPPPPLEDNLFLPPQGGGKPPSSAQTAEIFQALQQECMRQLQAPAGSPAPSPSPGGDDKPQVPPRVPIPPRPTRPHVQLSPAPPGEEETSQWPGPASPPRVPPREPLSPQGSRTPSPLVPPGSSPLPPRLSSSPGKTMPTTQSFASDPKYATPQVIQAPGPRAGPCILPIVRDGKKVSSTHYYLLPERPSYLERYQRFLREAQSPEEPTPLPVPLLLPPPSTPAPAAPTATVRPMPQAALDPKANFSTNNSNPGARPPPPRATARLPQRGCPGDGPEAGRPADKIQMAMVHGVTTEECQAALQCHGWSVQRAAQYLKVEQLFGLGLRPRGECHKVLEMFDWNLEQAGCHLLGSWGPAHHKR

In order of rising residual activity:
1. Cn1c2ccccc2c2c3c(c4c5ccccc5n(CCC#N)c4c21)CNC3=O  0%
2. Nc1ncnc2c1c(-c1ccc(Oc3ccccc3)cc1)cn2C1CCCC1  1%
3. CCN(CC)CCNC(=O)c1c(C)[nH]c(/C=C2\C(=O)Nc3ccc(Cl)cc32)c1C  1%
4. CN(C)S(=O)(=O)c1ccc2c(c1)/C(=C/c1cc3c([nH]1)CCCC3)C(=O)N2  8%
5. c1ccc(-c2cnc(Nc3ccc(OCCN4CCCC4)cc3)s2)cc1  16%
6. O=C1NC(=O)C(c2c[nH]c3ccccc23)=C1c1c[nH]c2ccccc12  21%
7. O=C1NC(=O)c2c1c1c3ccccc3[nH]c1n1cncc21  23%
8. O=C1Cc2c([nH]c3ccc([N+](=O)[O-])cc23)-c2ccccc2N1  24%
9. CC(C)c1nn(-c2c(Cl)cccc2Cl)c2nc(Cc3ccc(OCCO)cc3)[nH]c(=O)c12  31%
10. CCOC(=O)c1c(C)[nH]c(/C=C2\C(=O)Nc3ccccc32)c1C  64%
11. Cn1sc(=O)n(Cc2ccccc2)c1=O  64%
12. O=C(CCCc1ccc(-c2ccccc2F)cc1)Nc1ccc(O)cc1  75%
13. O=c1cc(N2CCOCC2)oc2c1ccc1ccccc12  77%

Each compound was assayed against ALK tyrosine kinase receptor (Homo sapiens) (UniProt Q9UM73). Settings: at 1 µM.
Sequence of ALK tyrosine kinase receptor (Homo sapiens) (Q9UM73 19-1620 limits assumed): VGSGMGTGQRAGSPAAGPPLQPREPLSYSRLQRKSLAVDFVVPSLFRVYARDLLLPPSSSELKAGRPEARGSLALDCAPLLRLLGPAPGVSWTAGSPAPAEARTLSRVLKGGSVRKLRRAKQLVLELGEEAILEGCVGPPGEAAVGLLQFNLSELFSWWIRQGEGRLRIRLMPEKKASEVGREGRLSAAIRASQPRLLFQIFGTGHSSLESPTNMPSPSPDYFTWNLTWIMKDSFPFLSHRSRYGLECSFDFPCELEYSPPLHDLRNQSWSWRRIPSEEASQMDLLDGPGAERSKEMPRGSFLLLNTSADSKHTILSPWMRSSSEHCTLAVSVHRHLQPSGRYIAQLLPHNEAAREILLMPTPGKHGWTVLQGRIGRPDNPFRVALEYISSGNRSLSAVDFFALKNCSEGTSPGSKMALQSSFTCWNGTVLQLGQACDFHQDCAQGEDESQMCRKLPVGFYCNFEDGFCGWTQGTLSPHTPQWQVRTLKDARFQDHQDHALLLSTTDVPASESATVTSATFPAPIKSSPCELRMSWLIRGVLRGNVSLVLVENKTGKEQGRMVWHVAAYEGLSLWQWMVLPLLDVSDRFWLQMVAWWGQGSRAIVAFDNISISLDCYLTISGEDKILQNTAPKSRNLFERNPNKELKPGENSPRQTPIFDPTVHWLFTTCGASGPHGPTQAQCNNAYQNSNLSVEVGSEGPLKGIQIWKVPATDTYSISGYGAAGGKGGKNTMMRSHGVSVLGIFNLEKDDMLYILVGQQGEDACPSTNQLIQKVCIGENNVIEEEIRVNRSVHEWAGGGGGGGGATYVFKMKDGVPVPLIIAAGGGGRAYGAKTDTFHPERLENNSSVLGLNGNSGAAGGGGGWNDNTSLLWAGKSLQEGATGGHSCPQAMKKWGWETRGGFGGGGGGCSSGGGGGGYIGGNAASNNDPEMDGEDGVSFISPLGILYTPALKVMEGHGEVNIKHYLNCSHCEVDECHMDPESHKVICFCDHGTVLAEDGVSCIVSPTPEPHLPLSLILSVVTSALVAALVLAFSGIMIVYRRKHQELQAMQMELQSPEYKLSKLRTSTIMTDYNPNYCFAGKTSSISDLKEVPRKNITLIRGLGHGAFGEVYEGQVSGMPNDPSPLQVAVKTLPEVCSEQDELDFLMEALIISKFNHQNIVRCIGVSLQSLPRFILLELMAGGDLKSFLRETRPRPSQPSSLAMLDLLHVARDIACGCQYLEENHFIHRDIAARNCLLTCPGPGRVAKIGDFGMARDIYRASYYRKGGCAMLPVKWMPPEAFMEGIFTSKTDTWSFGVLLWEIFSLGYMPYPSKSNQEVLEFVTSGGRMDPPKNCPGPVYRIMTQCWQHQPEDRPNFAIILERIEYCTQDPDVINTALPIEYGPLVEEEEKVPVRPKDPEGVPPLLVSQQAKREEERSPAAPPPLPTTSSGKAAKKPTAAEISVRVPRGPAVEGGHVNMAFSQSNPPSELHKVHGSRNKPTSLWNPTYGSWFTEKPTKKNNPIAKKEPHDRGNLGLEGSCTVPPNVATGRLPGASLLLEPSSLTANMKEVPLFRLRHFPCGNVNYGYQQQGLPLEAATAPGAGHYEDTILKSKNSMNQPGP

In order of rising residual activity:
1. Cn1c2ccccc2c2c3c(c4c5ccccc5n(CCC#N)c4c21)CNC3=O  0%
2. CCN(CC)CCNC(=O)c1c(C)[nH]c(/C=C2\C(=O)Nc3ccc(Cl)cc32)c1C  8%
3. CN(C)S(=O)(=O)c1ccc2c(c1)/C(=C/c1cc3c([nH]1)CCCC3)C(=O)N2  44%
4. Cn1sc(=O)n(Cc2ccccc2)c1=O  64%
5. O=C1C(Cl)=C(N2C(=O)CCC2=O)C(=O)c2ccccc21  65%
6. Nc1n[nH]c2nc3ccccc3nc12  67%
7. O=C(c1cc2cc(O)ccc2[nH]1)c1cc2cc(O)ccc2[nH]1  68%
8. O=C1Nc2ccc(Cl)cc2/C1=C/c1cc(Cl)c(O)c(Cl)c1  68%
9. O=c1cc(N2CCNCC2)oc2c(-c3ccccc3)cccc12  69%
10. CCCCc1c(-c2ccc(OC)cc2)[nH]c2nccnc12  70%
11. CC(C)N(CCC(=O)c1ccc2ccccc2c1)Cc1ccccc1  74%
12. Nc1ncnc2c1c(-c1ccc(Oc3ccccc3)cc1)cn2C1CCCC1  76%
13. COc1ccc(Cl)cc1NC(=O)Nc1cc(C)nc2ccccc12  77%
14. O=C1NC(=O)c2c1c1c3ccccc3[nH]c1n1cncc21  77%
15. CCCC(=O)Oc1ccc2[nH]c(C(=O)c3cc4ccccc4[nH]3)cc2c1  78%
16. NC(=O)Nc1sc(-c2ccc(F)cc2)cc1C(N)=O  78%
17. CC(C)c1nn(-c2c(Cl)cccc2Cl)c2nc(Cc3ccc(OCCO)cc3)[nH]c(=O)c12  78%
18. COc1cc2nccc(Oc3ccc(NC(=S)NC(=O)c4ccccc4C)cc3)c2cc1OC  79%
19. CCOC(=O)c1c(C)[nH]c(/C=C2\C(=O)Nc3ccccc32)c1C  80%
20. O=C(NC(NC(=S)Nc1ccc(F)c([N+](=O)[O-])c1)C(Cl)(Cl)Cl)C(c1ccccc1)c1ccccc1 (stereo not drawn)  81%
21. O=c1cc(N2CCOCC2)oc2c1ccc1ccccc12  81%
22. O=C(O)/C=C/c1cc(Br)c(Br)c(Br)c1Br  88%
23. O=C1Cc2c([nH]c3ccc(Br)cc23)-c2ccccc2N1  88%
24. O=C(CCCc1ccc(-c2ccccc2F)cc1)Nc1ccc(O)cc1  88%
25. CC(C)(C)n1nc(Cc2cccc3ccccc23)c2c(N)ncnc21  89%
